# Test results from PubChem BioAssay (EPA / NIEHS).
# Active and inactive are the calls of the source. The calls were made as follows: active = hit-call score of the fitted dose curve at least 0.9, where 1 is the maximum; inactive = score below 0.9.
# Test: ATG_ISRE_CIS: Attagene CIS-FACTORIAL HepG2 Assay for human Interferon Regulatory Factor 1 (IRF1) binding to an Interferon-Stimulated Response Element (ISRE) (AID 2282948)
# Conditions: HepG2 ISRE cis-reporter (Attagene), mRNA transcription readout; actives raise or lower the signal
# Description: ATG_CIS is a cell-based, multiplexed-readout assay that uses HepG2, a human liver cell line, with measurements taken at 24 hours after chemical dosing in a 24-well plate.ATG_ISRE_CIS is one of 52 assay component(s) measured or calculated from the ATG_CIS assay. It is designed to make measurements of mRNA induction, a form of inducible reporter, as detected with fluorescence intensity signals by Reverse transcription polymerase chain reaction (RT-PCR) and Capillary electrophoresis technology.Data from the assay component ATG_ISRE_CIS was analyzed into 1 assay endpoint. This assay endpoint, ATG_ISRE_CIS, was analyzed with bidirectional fitting relative to DMSO as the negative control and baseline of activity. Using a type of inducible reporter, measures of mRNA for gain or loss-of-signal activity can be used to understand the reporter gene at the transcription factor-level as they relate to the gene IRF1. Furthermore, this assay endpoint can be referred to as a primary readout, because this assay has produced multiple assay endpoints where this one serves a reporter gene function. To generalize the intended target to other relatable targets, this assay endpoint is annotated to the dna binding intended target family, where the subfamily is interferon regulatory factors.
# Human liver HepG2 cells are transiently transfected with multiple reporter transcription units (MRTUs) in 6-well plates using FuGene 6 reagent (Roche; 3 ml FuGene/1 mg DNA). The MRTU constructs are regulated by a cis-regulating element (promoter). […] A major difference between the CIS and TRANS system is that in CIS activities of endogenous TFs are measured, whereas the TRANS assay evaluates changes in activities of exogenous, chimeric NR-Gal4 proteins. […] At the end of 24 hour incubation, total RNA was isolated using TriZol reagent (Invitrogen). The isolated RNA is then reverse-transcribed using oligo(dT) primer and Mo-MLV reverse transcriptase (Invitrogen) with DNAse I (Ambion) treatment for 30 min. The one-tenth of the produced cDNA was amplified by PCR using Taq DNA polymerase (Invitrogen) and two reporter sequence-specific primers. The PCR products were fluorescently labeled by primer extension with 6-arboxyfluorescein (6-FAM) 5'-labeled reporter sequence-specific primer (2 min at 95 C, 20 s at 68 C and 10 min at 72 C) and these products were digested with 5U of HpaI (New England Biolabs) for 2h at 37 C. The fragments were purified using Qiaquick PCR columns (Qiagen), analyzed on an ABI 3130xL genetic analyzer (Applied Biosystems) with peak positions identified by using a set of X-rhodamine (ROX)-labeled MapMarker1000 molecular weight standards (BioVentures). The raw capillary electrophoresis data was processed using Attagraph software (Attagene).
SMILES,outcome,AC50
Nc1ccc2cc3ccccc3cc2c1,inactive,–
O=C(C=Cc1ccccc1)OCc1ccccc1,inactive,–
C[C@]12C=CC(=O)C=C1CC[C@@H]1[C@@H]2[C@@H](O)C[C@@]2(C)[C@H]1CC[C@]2(O)C(=O)CO,inactive,–
COC(=O)/C=C\C(=O)O,inactive,–
CC1(C)O[C@@H]2C[C@H]3[C@@H]4C[C@H](F)C5=CC(=O)CC[C@]5(C)[C@H]4[C@@H](O)C[C@]3(C)[C@]2(C(=O)CO)O1,inactive,–
CC/C=C\C/C=C\C/C=C\CCCCCCCC(=O)O,–,69 µM (active)
Cc1ccccc1C,inactive,–
CCOC(=O)NNc1nncc2ccccc12,inactive,–
CC(=O)OC(C)C,inactive,–
CCOc1ccc(N)c([N+](=O)[O-])c1,inactive,–
C[Si](C)(CCCN)O[Si](C)(C)CCCN,inactive,–
CC1OC1C1CCC2(C)OC2C1 (stereo not given),inactive,–
O=C1C(N(CO)C(=O)NCO)N(CO)C(=O)N1CO (stereo not given),inactive,–
O=S(=O)(O)c1ccccc1C=Cc1ccc(-c2ccc(C=Cc3ccccc3S(=O)(=O)O)cc2)cc1,inactive,–
CC(C)=CCCC(C)C=O (stereo not given),inactive,–
O=C(c1ccccc1)c1ccc(O)c(O)c1O,inactive,–
[Cl][Nd]([Cl])[Cl],inactive,–
COc1cc(C)ccc1C(C)C,inactive,–
C=CCOc1c(Br)cc(Br)cc1Br,inactive,–
C=CC(C)(CCC=C(C)C)OC(=O)C(C)C (stereo not given),inactive,–

SMILES,outcome,AC50
CCN(CC)c1ccc(C(=O)c2ccccc2C(=O)O)c(O)c1,inactive,–
CCCCCCCCCCCCCCCC(=O)OCC,inactive,–
O=C1CCCC1,inactive,–
O=C1c2ccccc2C(=O)C1c1nc2ccccc2c(Br)c1O,inactive,–
COCCOCCOCCOCCOC,inactive,–
N#[N+]c1ccc2c(S(=O)(=O)[O-])cccc2c1O,inactive,–
C=C1[C@H]2CC[C@@H]3[C@H]2C(C)(C)CCC[C@]13C,inactive,–
CCc1ccc2c(c1)C(=O)c1ccccc1C2=O,inactive,–
CC(C)CCCC(C)CC=O (stereo not given),inactive,–
O=C(O)Cc1c(Cl)ccc(Cl)c1Cl,inactive,–
CCCCCC(C)O (stereo not given),inactive,–
Nc1ccc(-c2ccc(F)cc2)cc1,inactive,–
CC1(C)S[C@@H]2[C@H](NC(=O)COc3ccccc3)C(=O)N2[C@H]1C(=O)O,inactive,–
CC(C)(C)c1ccc(OC(=O)c2ccccc2O)cc1,inactive,–
O=C1Nc2ccccc2C1(c1ccc(O)cc1)c1ccc(O)cc1,–,84.2 µM (active)
CCN(CCO)c1cccc(C)c1,inactive,–
OC1OCCOC1O (stereo not given),inactive,–
CCCCC(CC)CCC(CC(C)C)OS(=O)(=O)O (stereo not given),inactive,–
CCOC(=O)N1CCC(=C2c3ccc(Cl)cc3CCc3cccnc32)CC1,–,7.19 µM (active)
CCCOCCOCCOCCO,inactive,–
